Most compounds without a hit are left out; they make up all but 10% or so of the library.
Gal4-VP16 FLuc: counter-screen for ROR gamma inhibitors: Gal4-VP16 reporter | Drosophila S2 Gal4-VP16 UAS-luciferase, luminescence, 20 h | Potency, µM (series often up to 53.6 µM), without a hit: at the highest dose activity, negative = inhibition, actives largely listed as inhibitors | 3.5% of 310,000 active | AID 2546;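 also: Gal4-VP16 expression switched on by copper sulfate through the metallothionein promoter; % is scaled to controls: 0 for no effect and ±100 for the full control effect; nearly all actives have a fitted effect of over 50% in size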
KB-V1 cytotox: kills drug-selected multidrug resistant KB-V1 cells; Potency, µM (titrated, usually from 46.1 µM), most hits filed as cytotoxic; KB-V1 MDR cells viability, CellTiter-Glo, 72 h; 3.4% of 400,000 active; also: % is scaled to controls: 0 for no effect and ±100 for the full control effect; nearly all actives have a fitted effect of over 60% in size
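qHTS viability screen in drug-selected KB-V1 MDR cells: 72 h compound treatment at 37 degrees C, ATP luminescence end point.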
KB-3-1 tox: kills parental KB-3-1 adenocarcinoma cells | Potency, µM (titrated, usually from 46.1 µM), usual class: cytotoxic | 1.4% of 400,000 active | KB-3-1 viability, CellTiter-Glo ATP luminescence, 72 h; also: % is scaled to controls: 0 for no effect and ±100 for the full control effect; nearly all actives have a fitted effect of over 60% in size
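72 h, 37 °C compound treatment of KB-3-1 parental cells; CellTiter-Glo added, 10 min, luminescence read. Data corrected against DMSO-only plates and normalized before curve fitting.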
MCF10A rerep: induces DNA re-replication in MCF 10a normal breast cells. MCF 10A DNA re-replication, Hoechst nuclear intensity, 48 h. Potency, µM (series often up to 46.1 µM), for the others: at the top dose activity, positive = re-replication, most hits filed as activators. 2.9% of 350,000 active. AID 624296; also: % of control where 0% means no effect; nearly all actives have a fitted effect of over 50% in size
RORg inh: blocks mouse ROR gamma transcriptional activity; Drosophila S2 Gal4-RORgamma UAS-luciferase reporter, 20 h; Potency, µM (titrated, usually from 53.6 µM), inactives show top-dose activity change, negative = inhibition, actives largely listed as inhibitors; 5.4% of 310,000 active; also: % is scaled to controls: 0 for no effect and ±100 for the full control effect; nearly all actives have a fitted effect of over 60% in size
Target sequence (P51450 whole entry, looked up, the tested form may be a part): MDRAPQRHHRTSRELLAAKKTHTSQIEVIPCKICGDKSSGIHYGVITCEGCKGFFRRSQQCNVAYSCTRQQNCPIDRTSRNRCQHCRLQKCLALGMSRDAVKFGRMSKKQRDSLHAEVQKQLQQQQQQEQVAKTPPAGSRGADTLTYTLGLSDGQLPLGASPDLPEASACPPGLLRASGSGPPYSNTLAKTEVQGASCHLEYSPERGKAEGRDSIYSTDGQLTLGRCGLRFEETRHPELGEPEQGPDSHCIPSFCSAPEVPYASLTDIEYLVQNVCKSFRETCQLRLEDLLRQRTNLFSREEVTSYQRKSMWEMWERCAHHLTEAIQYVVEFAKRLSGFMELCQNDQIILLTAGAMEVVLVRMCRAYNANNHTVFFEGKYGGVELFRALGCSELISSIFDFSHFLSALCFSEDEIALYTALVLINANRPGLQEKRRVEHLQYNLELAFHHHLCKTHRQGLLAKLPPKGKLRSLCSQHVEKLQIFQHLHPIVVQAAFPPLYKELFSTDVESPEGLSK
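Stably transfected Drosophila Schneider cells are the test system, with ROR gamma fused to Gal4 and luciferase under UAS control; luminescence is read after 20 hr of 700 uM copper sulfate induction at ambient temperature.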
SW480 rerep: inducers of DNA re-replication in SW480 colon cancer cells. SW480 DNA re-replication, Hoechst DNA content imaging, 48 h. Potency, µM (doses to about 46.1 µM), without a hit: at the top dose re-replication activation, most hits filed as activators. 1.8% of 340,000 active. AID 624297; also: % of control where 0% means no effect; nearly all actives have a fitted effect of over 55% in size
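Image-based read-out: total Hoechst fluorescence of nuclei (405 nm excitation, 500-530 nm emission), with hits raising the fraction of high-intensity nuclei. SW480 colon cells incubated 48 hr with compounds at 37 C.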
Numbers without * were called inactive; i = inactive; ? = inconclusive; · = no result shown; [ ] = remark or other dose. Calls follow the shape of the dose curve; as a rule, active = well fitted curve in the direction sought with a large enough effect; inconclusive = small, poorly fitted or top-dose-only effect, or another doubt; inactive = no such curve, though single readings can be large; an effect the other way counts as inactive or inconclusive. Potency is read from the fitted curve at half-maximal effect.

SMILES | Gal4-VP16 FLuc | KB-V1 cytotox | KB-3-1 tox | MCF10A rerep | RORg inh | SW480 rerep
C=CCc1cccc(/C=N/NC(=O)CNc2ccccc2OC)c1O | -1.8% | ? | ? | ? | 1.26µM* | 16.4µM*
CC(C)(C)S(=O)(=O)/C(C#N)=C/c1cccn1S(=O)(=O)c1ccccc1 | · | i | i | · | · | ·
O=C(NCCCN1CCOCC1)c1ccc(Sc2ccc(Br)cc2)c([N+](=O)[O-])c1 | 1.8% | i | i | 33.1% | -16.4% | 0.3%
C/C(=N/Nc1ncc(C(F)(F)F)cc1Cl)c1ccncc1 | ? | ? | i | -0.3% | ? | -17.1%
CCOc1ccc(NC(=S)NCc2cccnc2)cc1 | 14.2% | i | i | -3.3% | -14.2% | 2.5%
Cc1ccc(C(=O)/C=C/c2ccc(-c3ccccc3[N+](=O)[O-])o2)cc1 | -1.3% | i | i | -2.4% | ? | -0.9%
CC(C)c1ccc(NC(=O)C2CCC(CNC(=O)[C@@H]3Cc4ccccc4CN3)CC2)cc1 (stereo partly specified) | -5.9% | ? | i | 14.6µM* | 6.9% | ?
Cc1ccc(C(=O)CN(Cc2ccccc2)C2=NCCS2)cc1 | 1.7% | 16.4µM* | i | 4.9% | -42.1% | 12.1%
O=C(/C=C/c1ccccc1)Nc1ccc2c(c1)OCCO2 | 12.6µM* | i | i | -3.7% | 10µM* | 3.7%
COc1ccccc1NC(=O)N1CCN(c2ccccn2)CC1 | -0.1% | i | i | 1.0% | 13.9% | -11.2%
CC(C)(C)n1ncc2c(=O)n(CC(=O)NCc3ccc(F)cc3)cnc21 | ? | 9.2µM* | 9.2µM* | ? | ? | ?
COc1ccc(C(=O)Nc2ccc(Cl)c(S(=O)(=O)Nc3ccccc3OC)c2)cc1 | ? | 2.31µM* | ? | 9.1% | 6.3% | 3.4%
CCOC(=O)c1[nH]c(C)c(C(=O)NCCc2ccc(OC)cc2)c1C | -0.4% | 14.6µM* | i | ? | ? | -0.7%
O=C(N/N=C/c1ccc[nH]1)c1c[nH]c2ccccc12 | · | i | i | 11.4% | · | 7.31µM*
CCCN(CCC)CC(O)Cn1cc(/C=C/C(=O)c2ccccc2)c2ccccc21 (stereo unspecified) | -1.6% | i | ? | 5.17µM* | ? | ?
CC(=O)Nc1cccc(-c2ccnc3c2CC(C(=O)NCc2ccc(F)c(F)c2)O3)c1 (stereo unspecified) | · | ? | 7.31µM* | · | · | ·
COc1ccccc1C1C2=C(N=C3SCC(=O)N31)c1ccccc1CC2 (stereo unspecified) | -8.9% | ? | i | 0.6% | 11.2µM* | -6.8%
O=C(/C=C/c1ccc2c(c1)OCO2)Nc1nc(-c2ccc(F)cc2F)cs1 | ? | · | · | 27.1% | -34.7% | 0.2%
OC[C@H]1O[C@@H](n2cnc3c(NCc4ccccc4)ncnc32)[C@H](O)[C@@H]1O | -8.8% | · | · | · | -1.0% | ·
CS(=O)(=O)c1ccc(-c2nnc(NC(=O)c3ccco3)o2)cc1 | · | i | i | -3.5% | · | -310.0%
Nc1c(C(=O)c2ccc(Cl)cc2)oc2ccccc12 | ? | i | i | ? | 23.1% | 6.3%
COc1ccc(-c2cc(C(=O)N3CCCCCC3)c3ccccc3n2)cc1OC | · | i | i | · | · | ·
O=C(O)c1nc(-c2ccccc2)c(C(=O)NC2CC2)[nH]1 | · | ? | i | · | · | ·
COc1cc(C2C=C(c3cccs3)Nc3ncnn32)cc(OC)c1OC (stereo unspecified) | ? | 3.66µM* | 1.03µM* | ? | ? | ?
Cn1cccc1C(=O)N1CCC2(CCCN(Cc3ccncc3)C2)CC1 | -5.8% | · | · | · | 1.4% | ·
O=C(Nc1ccc(NC(=O)C2CCCCC2)cn1)c1ccco1 | 8.91µM* | i | i | 0.0% | ? | -0.8%
CN[C@H]1C[C@H]2c3cc(N4CCN(C)CC4)ccc3CCN2C(=O)[C@H]1[C@H](C)O | · | i | i | · | · | ·

Source: PubChem
